Source: PubChem (National Center for Advancing Translational Sciences (NCATS))
Pf growth 96h – P. falciparum growth inhibition at 96 hours; hit rate 6.9% among 320,000; Potency, µM (highest dose often 28.7 µM), without a hit: at the highest dose activity change, negative = inhibition, most hits filed as inhibitors; AID 504834; P. falciparum luciferase reporter growth, 96 h; further: potency means the concentration at half of the fitted maximal effect
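Cell-based qHTS: luciferase-tagged P. falciparum in erythrocytes (2% hematocrit, 0.05% parasitemia final) incubated with compounds for 96 hours, 37 C, 5% CO2; luciferase detection reagent then added and luminescence measured.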
HCV inhibitor – blocks hepatitis C virus. Huh7.5.1 HCVcc-Cre infection, luciferase reporter, 44 h. Potency, µM (titrated, usually from 41.8 µM), without a hit: at the highest dose activity change, negative = inhibition, actives largely listed as inhibitors. hit rate 3.4% among 340,000. AID 651820; further: potency means the concentration at half of the fitted maximal effect
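1,000 cells/well; 4 h culture; + compound; + HCVcc-Cre (~0.5 moi); 44 h; luciferase substrate, RT 15 min; read 15 sec.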
Pf growth 48h – inhibits P. falciparum growth in the first generation, 48 h; Potency, µM (series often up to 28.7 µM), for the others: at the top dose activity change, negative = inhibition, actives largely listed as inhibitors; P. falciparum luciferase growth in erythrocytes, 48 h; hit rate 5.9% among 310,000; further: potency means the concentration at half of the fitted maximal effect
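Parasite viability was followed by luminescence of a genomically integrated firefly luciferase. Cultures held 0.1% parasitemia at 2% hematocrit (final), incubated under 5% CO2 at 37 C.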
HCMV antiviral – inhibitors of human cytomegalovirus; HFF cells, HCMV-luciferase reporter, 72 h; hits give low values; activity change, negative = inhibition, % at 57.5 µM; hit rate 4.5% among 410,000; in the data active means activity change below about -60%; inconclusive means no clear call, values can overlap the other calls; inactive means above about -39%
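Screen run at 2 compound doses on HFFs infected with reporter HCMV, MOI 1 PFU/cell. Luciferase activity from cell lysates at 72 h post infection gave inhibition relative to buffer-only and Salinomycin wells.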
* marks the source's active call; other numbers are inactive results; ? = inconclusive; · = no result given; [ ] = dose if it differs, or a comment. A selection: hits, their analogues and other compounds. The true share with any hit is near 13%. Unless noted, the call rests on the fitted dose curve; in most records, active means well fitted inhibition curve with a large enough effect; inconclusive means small, poorly fitted or top-dose-only effect, or another doubt; inactive means no such curve, though single readings can be large or run the other way. On the % scale 0 is the no-effect control and ±100 the full control effect.

SMILES | Pf growth 96h | HCV inhibitor | Pf growth 48h | HCMV antiviral
Fc1ccc2c(c1)nnn2C1CCN(Cc2c(Cl)cccc2Cl)CC1 | 10µM* | ? | 10µM* | ?
CCN(CC)c1nn2c(=O)c(C(=O)NCc3cccc(OC)c3OC)cnc2s1 | · | · | · | 35
Cc1ccc(C)c(NC(=O)C2CCCN(S(=O)(=O)c3c(C)nn(C)c3C)C2)c1 (centres undefined) | 2.9µM* | -5% | -26% | -22
Cc1ccc(Nc2nc(-c3sc(N)nc3C)cs2)cc1 | -12% | -9% | 28% | 58
Cc1cc(C)c(NC(=O)Cn2c(=O)n(Cc3ccco3)c(=O)c3ccc(C(=O)NC4CCCC4)cc32)c(C)c1 | · | · | · | 3
O=C(/C(=C/O)N=Nc1ccccc1)c1ccncc1 | ? | 16% | · | 0
Cc1ccc(OCC(=O)Nc2ccc3c(c2)nc(CCN2CCN(c4ccccn4)CC2)n3C)cc1 | · | · | · | -77*
CCC(=O)N(CCC(c1ccco1)c1ccccc1OC)Cc1cccs1 (centres undefined) | 10µM* | ? | · | 4
CN(CC(=O)Nc1c(Cl)cccc1Cl)C(=O)CNC(=O)c1ccc2c(c1)OCO2 | 45% | -2% | 32% | -15
Oc1ccc(N2CCN(c3ncnc4sc(-c5ccccc5)cc34)CC2)cc1 | 15µM* | ? | ? | 101
C[C@H]1COC(=O)[C@@H](Cc2ccc(F)cc2)C/C=C\C[C@@H](CC(=O)NCCO)C(=O)N1 | · | 3.5µM* | · | -5
COc1cc(C(CC(=O)Nc2cc(C)ccc2C)N2Cc3ccccc3C2=O)cc(OC)c1OC (centres undefined) | · | · | · | 28
Cc1oc2ncn(CC(C)C)c(=O)c2c1C(=O)NCCCN(C)Cc1ccccc1 | · | · | · | 5
O=C(CCCNS(=O)(=O)c1cccc2nsnc12)NCc1ccccc1 | 9.3µM* | 11% | 5% | 18
CCOc1ccccc1N(CC(=O)Nc1c(C)n(C)n(-c2ccccc2)c1=O)S(=O)(=O)c1ccccc1 | ? | 9% | ? | -78*
FC(F)(F)c1cccc(NC(=S)Nc2ccc(Cl)cc2Cl)c1 | ? | 19% | ? | 2
COc1ccc(-c2cc(C(=O)N3CC4(C)CC3CC(C)(C)C4)no2)cc1OC (centres undefined) | ? | 8% | 0.93µM* | 5
Cc1cccc(C(=O)Nc2ccccc2OCc2cc(=O)n3ccccc3n2)c1 | · | · | · | 25
Cc1ccc2nc(SCC(=O)N3N=C(c4cccs4)CC3c3ccc(F)cc3)nc(=O)n2c1 (centres undefined) | · | · | · | 91
CCN(C(=O)c1nn(-c2ccc(OC)c(Cl)c2)c(=O)c2c1c1ccccc1n2C)c1cc(OC)ccc1OC | · | · | · | 9
CCOc1ccc(OCC)c(NC(=O)c2cnc(SC)nc2-c2ccccc2)c1 | · | · | · | -18
CCN1c2ccccc2-c2nc(SCC(=O)NCc3ccc(Cl)cc3)ncc2S1(=O)=O | · | · | · | -28
CCCCN(C(=O)CCOc1ccc(OCC)cc1)c1c(N)n(Cc2ccccc2)c(=O)[nH]c1=O | · | · | · | -19
CCOC(=O)C1(Cc2ccc(OC)cc2)CCN(C(=O)Cn2cnnn2)CC1 | 1.9µM* | 0% | 2% | -5
CCn1ccnc1CN1CCCC(C(=O)c2ccc(SC)cc2)C1 (centres undefined) | 12% | -17% | ? | ?
SMILES | Pf growth 96h | HCV inhibitor | Pf growth 48h | HCMV antiviral
Cc1ccccc1Nc1nc(-c2sc(NC(=O)c3ccc([N+](=O)[O-])cc3)nc2C)cs1 | 13µM* | · | ? | ·
CCc1ccccc1N(C)C(=O)c1cc2c(=O)oc3ccccc3c2s1 | · | · | · | -9
O=C(O)/C=C/C(=O)c1ccc2c(c1)CCc1ccccc1-2 | 21% | 13µM* | 11% | -61*
COc1ccc(CC(=O)NCC(c2ccc(N(C)C)cc2)N2CCOCC2)cc1OC (centres undefined) | · | · | · | -11
CCOC(=O)c1ccc2c(c1)n(CC)c(C)[n+]2CC | 30% | ? | ? | -2
COc1cccc(NC(=O)c2ccc(CN3CCN(c4ccccc4)CC3)cc2)c1 | 41% | 14µM* | 12µM* | -67*
CC(=O)c1cccc(NC(=O)c2sc(-n3nc(C)c(Cc4ccccc4)c3C)nc2C)c1 | · | · | · | -61*
CCc1cccc2c(-c3ccccc3)nc(SCC(=O)Nc3ccccc3OC)nc12 | · | · | · | 33
Cc1cccc(C(=O)NNc2ncnc3c2cnn3-c2ccc(C)cc2C)c1 | · | · | · | -10
O=C(Nc1ccsc1C(=O)NC1CCCCC1)c1ccc(F)cc1 | 1.7µM* | -19% | 1.7µM* | 20
Cc1ccc(C23CC4CC(CC(C(=O)N5CCN(C)CC5)(C4)C2)C3)cc1 | ? | 2.5µM* | ? | 0
Cc1nc(C)c(-c2ccc(SCC(=O)Nc3cccc(Cl)c3)nn2)s1 | 13µM* | 10µM* | -7% | 7
Cc1[nH]n(-c2ccccc2)c(=O)c1-c1ccc(Cl)cc1 | 2.1µM* | 17% | · | 2
Cc1cccc(NC(=S)/N=C(\N)Nc2nc(C)c3cc(C)ccc3n2)c1 | ? | ? | ? | 13
c1ccc(CCNCCCOc2cccc3ccccc23)cc1 | 1% | ? | 3% | 7
COc1ccc(C(O)c2ncc(-c3ccccc3Cl)[nH]2)cc1 (centres undefined) | · | · | · | -74*
CCCCOc1ccc(CSCCNC(=S)Nc2ccccc2)cc1 | 87% | ? | ? | ?
CCc1ccc(-c2cc(C)no2)cc1S(=O)(=O)NCc1ccccc1OC | 0% | -22% | ? | 5
Cc1ccccc1C1C=C(c2ccc(Cl)cc2)Nc2nnnn21 (centres undefined) | · | · | · | -24
Cc1ccc(S(=O)(=O)NC(=O)C2(C)CCN2C(=O)c2ccccc2)nc1 (centres undefined) | · | · | · | -12
CC1CCN(CCc2nc3cc(NC(=O)COc4ccccc4)ccc3n2C)CC1 | ? | -15% | ? | ?
N#Cc1cc2c(nc1SCC(=O)Nc1cc(Cl)ccc1Cl)C1CCN2CC1 | ? | ? | ? | -88*
C#C[C@]1(O)CC[C@H]2[C@@H]3CCc4cc(OC)ccc4[C@H]3CC[C@@]21C | 44% | 2%[8.37 µM] | 13% | 38
COc1ccc(-c2cc(=O)c3ccccc3[nH]2)cc1 | ? | 5%[8.37 µM] | ? | 17
Cc1ccc(S(=O)(=O)N2CCc3cc(C(=O)NCCc4ccccc4)ccc32)cc1 | · | · | · | 9
SMILES | Pf growth 96h | HCV inhibitor | Pf growth 48h | HCMV antiviral
CCc1ccc2oc(=O)cc(CN3CCC(C)CC3)c2c1 | 2.9µM* | ? | 1.3µM* | -22
Cc1c(C(=O)NCCc2ccc(S(N)(=O)=O)cc2)sc2nc3n(c(=O)c12)CCCC3 | · | · | · | -4
COc1ccc(-c2cc(=O)c3c(O)c(OC)c(O)cc3o2)cc1 | 410% | -25% | 189% | 33
CCn1ccc2cc(S(=O)(=O)N3CCC(C(=O)NCc4cccc(C)c4)CC3)ccc21 | · | · | · | 6
O=C(CCNS(=O)(=O)c1cccc2nsnc12)N1CCc2ccccc21 | 0% | -3% | · | 23
CN1C(=O)CSc2ccc(NC(=O)N3CCC(N4CCCCC4)CC3)cc21 | 12µM* | -17% | · | 13
CSc1nc(S(=O)(=O)c2ccc(C)cc2)c(Cl)s1 | ? | -2% | 12µM* | 29
CCNc1ccc2noc3c2c1C(=O)c1ccccc1-3 | ? | ? | 35% | -37
COC(=O)C1=C(c2ccc(-c3ccccc3)c(F)c2)C[C@@H]2CC[C@H]1N2C(=O)NCCc1ccccc1 | ? | ? | 6.6µM* | -8
